From PubChem BioAssay AID2528 (National Center for Advancing Translational Sciences (NCATS), 2010)
Values joined by “and” are separate entries in the source; they are usually repeats but may differ in a detail not shown here. Equal entries are not always repeated. Hit rate of the full screen: of about 350,000 compounds, about 700 (0.2%) were called active. Calls come from the whole dose curve; as a rule, active = well fitted inhibition curve with a large enough effect; inconclusive = small, poorly fitted or top-dose-only effect; inactive = flat fitted curve, though single readings scatter. Many of the other results were omitted from the sample, so actives are more common in it than they were.

target: RecQ-like DNA helicase BLM (Homo sapiens) (UniProt P54132); test: qHTS Assay for Inhibitors of Bloom's syndrome helicase (BLM); details: recombinant BLM DNA unwinding, fluorescence dequenching; series mostly up to 56.1 µM; activity change, negative = inhibition: at the top concentration; note: nearly all actives have a fitted effect of over 35% in size;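 for activity change, negative = inhibition: plate controls were vehicle for no effect and no enzyme for full effect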
Potency is the fitted concentration of half-maximal effect.

Sequence of RecQ-like DNA helicase BLM (Homo sapiens) (P54132 whole entry, looked up): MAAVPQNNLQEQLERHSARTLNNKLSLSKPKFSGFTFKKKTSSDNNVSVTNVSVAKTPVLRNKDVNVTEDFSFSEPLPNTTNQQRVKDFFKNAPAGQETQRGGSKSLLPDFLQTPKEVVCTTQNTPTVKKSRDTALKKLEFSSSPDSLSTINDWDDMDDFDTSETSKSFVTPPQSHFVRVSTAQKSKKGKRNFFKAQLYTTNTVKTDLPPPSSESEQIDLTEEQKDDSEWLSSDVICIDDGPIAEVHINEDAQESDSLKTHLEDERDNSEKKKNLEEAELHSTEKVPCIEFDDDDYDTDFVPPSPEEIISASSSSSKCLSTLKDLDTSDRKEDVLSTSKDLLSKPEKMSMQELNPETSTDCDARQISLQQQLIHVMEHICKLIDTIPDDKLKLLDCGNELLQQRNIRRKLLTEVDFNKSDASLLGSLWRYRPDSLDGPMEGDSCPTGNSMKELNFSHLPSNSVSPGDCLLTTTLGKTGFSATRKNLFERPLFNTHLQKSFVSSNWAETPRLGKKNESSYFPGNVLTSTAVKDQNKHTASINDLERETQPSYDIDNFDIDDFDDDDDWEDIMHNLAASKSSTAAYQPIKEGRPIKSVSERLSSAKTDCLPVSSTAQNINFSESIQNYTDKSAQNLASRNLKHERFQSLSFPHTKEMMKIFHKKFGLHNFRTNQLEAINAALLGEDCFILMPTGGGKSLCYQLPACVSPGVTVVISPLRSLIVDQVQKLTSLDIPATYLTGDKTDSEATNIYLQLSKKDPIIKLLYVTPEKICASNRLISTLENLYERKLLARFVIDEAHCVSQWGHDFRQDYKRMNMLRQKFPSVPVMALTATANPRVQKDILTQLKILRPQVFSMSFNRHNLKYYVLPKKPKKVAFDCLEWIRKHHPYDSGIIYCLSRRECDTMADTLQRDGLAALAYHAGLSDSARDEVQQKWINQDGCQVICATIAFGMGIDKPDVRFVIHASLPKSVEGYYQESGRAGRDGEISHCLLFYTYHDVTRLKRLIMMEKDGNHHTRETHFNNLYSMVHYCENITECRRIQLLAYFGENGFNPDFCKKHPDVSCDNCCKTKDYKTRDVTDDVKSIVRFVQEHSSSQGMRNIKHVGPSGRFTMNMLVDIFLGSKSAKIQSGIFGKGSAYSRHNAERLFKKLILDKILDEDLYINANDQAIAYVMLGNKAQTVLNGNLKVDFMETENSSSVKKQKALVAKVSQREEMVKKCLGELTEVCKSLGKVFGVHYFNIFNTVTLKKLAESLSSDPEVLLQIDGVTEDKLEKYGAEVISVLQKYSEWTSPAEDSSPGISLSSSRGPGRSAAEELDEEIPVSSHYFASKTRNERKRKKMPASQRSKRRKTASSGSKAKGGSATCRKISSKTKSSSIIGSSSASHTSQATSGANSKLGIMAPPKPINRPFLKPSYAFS

Row | SMILES | Potency | activity change, negative = inhibition
1 | CN=C1S/C(=C\c2ccc(Sc3ccc(Cl)cc3)o2)C(=O)N1C |  | 1.6% (inactive)
2 | Cc1ccc(NC(=O)CSc2nc(CSc3ccc(C)cc3)cc(=O)[nH]2)cc1 |  | -5.28% (inactive)
3 | N#CCCn1c(=O)c(-c2cc(F)cc(F)c2)nc2cnc(Oc3ccccc3)nc21 |  | -12.2% (inactive)
4 | Oc1ccc(N=Cc2sc3ccccc3c2Cl)cc1 | 20 µM (active) | 
5 | CC(C)CN1CCc2nc(-c3ccccc3)c3c(c2C1)COC(C)C3 (stereo not drawn) |  | -4.43% [at 12.4 µM] (inactive)
6 | O=S(O)S(=O)(=O)O |  | -2.82% (inactive)
7 | CCOC(=O)c1ccc(-c2ccc(/C=C(\C#N)C(=O)Nc3ccc(OCC)cc3)o2)cc1 |  | -5.55% (inactive)
8 | Nc1nc2[nH]c(=O)c(=O)[nH]c2c(=O)[nH]1 |  | 5.91% (inactive)
9 | COCCNC(=O)Nc1ccc2nc(-c3ccco3)c(-c3ccco3)nc2c1 | 12.6 µM (active) | 
10 | COc1ccc2c3c1OC1CC(O)C=C[C@@]31CCN(C)C2 (stereo partly drawn) |  | -12.8% (inactive)
11 | CNc1nc(Nc2ccc(C)c(Cl)c2)nc(N)c1[N+](=O)[O-] |  | -3.82% (inactive)
12 | COc1ccc(-c2nc3c(c4c2C[C@H](c2ccccc2)OC4)CN(C(=O)C2CC2)CC3)c(C)c1 |  | -3.76% [at 12.4 µM] (inactive)
13 | CCCCS(=O)(=O)N1C2=NC(C(=O)OC)=C(C(=O)OC)[C@@H]3N(Cc4ccccc4)c4ccccc4[C@]23C[C@H]1C(=O)OC |  | -0.97% [at 12.4 µM] (inactive)
14 | N[C@@H](C(=O)O)c1ccc(P(=O)(O)O)cc1 |  | 1.25% (inactive)
15 | O=C(Nc1cccc(C(F)(F)F)c1)c1cc(Br)cc(Br)c1O |  | -13.1% (inactive)
16 | CC/C=C\C/C=C\C/C=C\C/C=C\C/C=C\C/C=C\CCC(=O)NCCc1ccc(O)c(O)c1 |  | -0.801% (inactive)
17 | CC1=C2[C@@H](O)[C@H]([C@@H](C)C(=O)NCCC(C)C)CC[C@@]2(C)C=CC1=O |  | -1.03% (inactive)
18 | N#Cc1c(C(F)(F)F)cc(-c2cccs2)nc1N1CCCCC1 |  | -2.96% (inactive)
19 | Clc1ccccc1CSc1nnc(-c2ccco2)c(-c2ccco2)n1 | 14.1 µM (active) | 
20 | c1ccc(CSc2nnc(-c3ccco3)c(-c3ccco3)n2)cc1 | 14.1 µM (active) | 

Row | SMILES | Potency | activity change, negative = inhibition
21 | CCOC(=O)c1c(C)[nH]c2c1-c1ccccc1C(=O)C2=O | 2.82 µM (active) | 
22 | CO[C@H]1COC(=O)[C@@H](OCc2ccccc2)/C=C\[C@H](C)[C@@H](OC)COC(=O)[C@H](OCc2ccccc2)/C=C\[C@@H]1C |  | 6.6% [at 12.4 µM] (inactive)
23 | CCOC(=O)c1c(C)[nH]c(C(=O)NCc2ccccc2OC)c1C |  | 2.72% (inactive)
24 | COc1ccccc1CNc1cc(-c2ccccc2CN(C)C)ncn1 |  | -4.32% (inactive)
25 | COc1cc(OC)c(NC(=O)c2nc(-c3ccncc3)no2)cc1Cl |  | 1.3% (inactive)
26 | COc1ccc(N2CCN(C(=O)CSCc3nc(-c4ccccc4Cl)oc3C)CC2)cc1 |  | -3.38% (inactive)
27 | Nc1ncn(C2OC(CO)C(O)C2O)c(=O)n1 (stereo not drawn) |  | -5.76% (inactive)
28 | Cc1cccc(C)c1NC(=O)NC1=CCCN1C |  | -6.49% (inactive)
29 | CC(C)C[C@@H](CC(=O)N[C@@H](CCC(=O)O)CC(=O)O)NC(=O)[C@@H]1CCCC[C@H]1NC(=O)C[C@@H](NC(=O)C[C@H](Cc1c[nH]c2ccccc12)NC(=O)[C@@H]1CCCC[C@H]1N)C(C)C |  | 0.14% (inactive)
30 | COc1ccc(OC)c2sc(N3CCN(C(=O)C4COc5ccccc5O4)CC3)nc12 (stereo not drawn) |  | -5.31% (inactive)
31 | Cc1ccc2c(=O)c(C(=O)c3cccc(Cl)c3)cn(CC(=O)NCc3ccccc3)c2n1 |  | 1.52% (inactive)
32 | CCCn1c(C)nc2c(NCCCCN(CC)CC)nc(C)nc21 |  | -7.03% (inactive)
33 | CCOC(=O)c1c(N)n(-c2cccc(C)c2C)c2nc3ccccc3nc12 |  | -6.93% (inactive)
34 | CN1C(=O)CN2CCc3ccccc3C2c2cc(Cl)ccc21 (stereo not drawn) |  | 3.82% (inactive)
35 | Cc1ccc(OCCCC(=O)Nc2ccc(S(=O)(=O)Nc3cc(C)nc(C)n3)cc2)cc1 |  | -3.4% (inactive)
36 | C=C1C(=CC=C2CCC[C@@]3(C)[C@@H]2CC[C@H]3[C@H](C)CCCC(C)C)C[C@@H](O)C[C@@H]1O |  | -22.4% (inactive)
37 | CC(=O)Oc1c2c(c3c(c1CC=C(C)C)O[C@@]14C(=CC5CC1C(C)(C)OC4(C/C=C(\C)C(=O)O)C5=O)C3=O)OC(C)(CCC=C(C)C)C=C2 (stereo partly drawn) |  | -15.4% (inactive)
38 | CC(=O)OCC1OC(C#CCCCc2ccccc2)C=CC1OC(C)=O (stereo not drawn) |  | -2.87% [at 12.4 µM] (inactive) and 2.33% [at 12.4 µM] (inactive)
39 | CCCC[C@H]1C(=O)N(c2ccccc2)N(c2ccc(O)cc2)C1=O |  | 2.14% [at 21.4 µM] (inactive)
40 | Cc1ccc(/C=C(\C#N)C(=O)Nc2cccc3ncccc23)o1 | 7.94 µM (active) | 

Row | SMILES | Potency | activity change, negative = inhibition
41 | COc1ccc2c(c1)O[C@@H](c1ccc3c(c1)OCO3)[C@H](OC(=O)NCc1ccco1)C2=O |  | -1.86% (inactive)
42 | N#Cc1ccccc1-c1ccc2ncnc(NCc3cccnc3)c2c1 |  | -6.8% (inactive)
43 | COc1ccc(-c2nc(-c3ccccc3)oc2Nc2ccc3ccccc3c2)cc1 |  | 3.96% (inactive)
44 | COC(=O)[C@@]1(Cc2ccc(F)cc2)[C@@H]2[C@@H](CC(=O)[C@H]2CC(=O)C(=O)N2CCCC2)CN1C(=O)c1ccccc1 |  | -2.36% (inactive)
45 | CCOC(=O)c1c(SCC(=O)Nc2cccc(C)c2C)nc(=O)[nH]c1C |  | -1.44% (inactive)
46 | CS(=O)(=O)N1CCC2(CC1)CN(Cc1ccccc1)C2 |  | 1.65% (inactive)
47 | COCCn1c(=O)c(CCc2ccccc2)nc2cnc(N3CCNCC3)nc21 |  | 2.72% (inactive)
48 | COC(=O)[C@@]1(C)C=C[C@@H](Cc2ccccc2)N1C(C)=O | inactive | 
49 | Cc1ccc(-c2nc(SCc3ccc(Br)cc3)n3[nH]c(=O)cc3n2)cc1 | 28.2 µM (active) | 
50 | COC(=O)C1(C)C=CC2(CCCCC2)N1C(C)=O (stereo not drawn) |  | -1.29% (inactive)
51 | C#CCC(C(=O)OC)(C(=O)OC)C(C[N+](=O)[O-])c1ccccc1 (stereo not drawn) |  | 0.0811% [at 12.4 µM] (inactive)
52 | COc1ccc(-c2nc3c(c4c2C[C@H](c2ccccc2)OC4)CN(C(=O)c2cccnc2)CC3)c(C)c1 |  | 0.694% [at 12.4 µM] (inactive)
53 | Cc1cc2nc(NC(=O)c3ccc(S(=O)(=O)N4CCOCC4)cc3)sc2cc1C |  | -6.29% (inactive)
54 | CS(=O)(=O)c1ccc2nc(NC(=O)c3ccc(Cl)nc3)sc2c1 | 17.8 µM (active) | 
55 | COc1ccc(-c2nc3c(c(SCC(=O)Nc4ccc(C(=O)O)cc4)n2)Cc2ccccc2O3)cc1 | 7.08 µM (active) | 
56 | CCOC(=O)C1=NO[C@@]2(C=C(Br)C(=O)[C@H]3O[C@H]32)C1 |  | 4.08% (inactive)
57 | O=C(NC1CC(=O)N(c2ccc(F)cc2)C1)c1ccc(S(=O)(=O)N2CCCC2)cc1 (stereo not drawn) |  | 0.711% (inactive)
58 | COc1ccc(NS(=O)(=O)c2cc3c4c(c2)CC(=O)N4CCC3)cc1Cl |  | 1.48% (inactive)
